IL1B secr inh – blocks inflammasome-driven IL-1 beta release; THP-1 LPS/ATP IL-1B secretion, AlphaLISA, 16 h; active compounds read low; activity change, % at 57.5 µM; actives 4.7% (n = 360,000); in the data active = activity change below about -50%; inconclusive = mostly about -30% to -49%
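THP-1 cells pretreated 1 hr with compounds (up to 57.5 uM final), then stimulated with LPS (250 ng/mL final) plus ATP (1.25 mM final); secreted IL-1B measured by AlphaLISA after 16 hr, decreased signal indicating inhibition.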
HT1080 IDH1KD tx – kills HT-1080 cells with IDH1 knockdown. Potency, µM (top dose mostly 46.1 µM), actives largely listed as cytotoxic. AID 686971. HT-1080 IDH1 knockdown viability, ATP luminescence, 48 h. actives 2% (n = 360,000)
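Luminescent ATP read-out (CellTiter-Glo, 10 min at room temperature) after 48 h compound exposure at 37 °C gave viability of IDH1-knockdown HT-1080 cells. Activity was normalised to DMSO and cell-free wells, then fitted as concentration-response curves.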
HT1080NT lethal – kills 2HG-producing HT-1080-NT fibrosarcoma cells; HT-1080-NT fibrosarcoma viability, CellTiter-Glo ATP luminescence, 48 h; Potency, µM (doses to about 46.1 µM), usual class: cytotoxic; actives 1.6% (n = 360,000);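 also: NT is the 2HG producing partner of a matched IDH1 knockdown line; nearly all actives have a fitted effect of over 55% in size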
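HT-1080-NT fibrosarcoma cells (2HG-overproducing), 750 cells/well in RPMI with 5% FBS, dosed after 2 h and incubated 48 h at 37C. CellTiter-Glo luminescence normalized to DMSO and no-cell wells; concentration-response curves fitted and classed.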
uPA surface inh – blocks generation of uPA at the cell surface | cell surface uPA generation assay, qHTS | Potency, µM (highest dose often 38.3 µM), actives largely listed as inhibitors | actives 0.31% (n = 330,000); active = well fitted inhibition curve with a large enough effect; inconclusive = small, poorly fitted or top-dose-only effect; inactive = no such curve, though single readings can be large or run the other way; tested in mouse RAW 264.7 cells; also: nearly all actives have a fitted effect of over 55% in size
TDP1 cell noCPT – qHTS for Inhibitors of human tyrosyl-DNA phosphodiesterase 1 (TDP1): qHTS in cells in absence of CPT; Potency, µM (doses to about 46.2 µM), hits mostly inhibitors; DT40 Tdp1-/- hTDP1 cells, no CPT, ATP luminescence, 48 h; actives 15% (n = 420,000); also: nearly all actives have a fitted effect of over 55% in size
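DT40 Tdp1-/-;hTDP1 cells, no CPT (DMSO vehicle only), 400 cells/well; compounds pin-transferred; ≥48 hr, 37 °C; CellTiter-Glo 30 min RT dark, luminescence read.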
TDP1 cell CPT – growth inhibition of DT40 Tdp1-/-;hTDP1 cells with camptothecin (screen for TDP1 inhibitors); chicken DT40 Tdp1-/-;hTDP1 cells + 20 nM CPT, ATP luminescence, 48 h; Potency, µM (doses to about 46.2 µM), most hits filed as inhibitors; actives 12% (n = 420,000); also: nearly all actives have a fitted effect of over 55% in size
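Chicken DT40 Tdp1-/- cells complemented with human TDP1, 400 cells/well, exposed to compounds plus 20 nM camptothecin for at least 48 h at 37 C; viability read as ATP content by CellTiter-Glo luminescence.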
Hits are given with their value; n = inactive; u = inconclusive; x = no result shown; [ ] = another dose, or the depositor's remark. Sampled rows, rich in hits. Any-hit rate of the full collection: about 19%. Unless noted, calls follow the shape of the dose curve; as a rule, active = well fitted curve in the direction sought with a large enough effect; inconclusive = small, poorly fitted or top-dose-only effect, or another doubt; inactive = no such curve, though single readings can be large; an effect the other way counts as inactive or inconclusive.

SMILES	IL1B secr inh	HT1080 IDH1KD tx	HT1080NT lethal	uPA surface inh	TDP1 cell noCPT	TDP1 cell CPT
CCC(Sc1nc2cc3c(cc2c(=O)n1Cc1ccco1)OCO3)C(=O)Nc1ccccc1OC (configuration not stated)	n	n	n	n	8.2µM	8.2µM
CN(Cc1ccccc1)S(=O)(=O)c1nnc(NC(=O)c2cccc(Cl)c2)s1	x	x	x	x	13µM	15µM
CCCCOc1ccc(C(=O)N(Cc2ccc(N(C)C)cc2)Cc2ccco2)cc1	x	x	x	x	13µM	u
O=c1oc(-c2ccccc2F)nc2c1cnn2-c1ccccc1	n	n[9.24 µM]	n	n	23.1µM	u
C[C@@H](OC(=O)N1CCCCC1)[C@H]1O[C@]2(C)CCCC[C@H]1O2	n	n	n	n	n	n
COc1cc2nc(C3CCC3)nc(N3CCN(c4ccccc4OC)CC3)c2cc1OC	n	n	n	n	16.4µM	16.4µM
C1CCC(c2nn3c(-c4n[nH]c5c4CCC5)nnc3s2)CC1	u	n	n	n	u	u
O=C(Nc1ccc(Cl)c(Cl)c1)c1cccc(S(=O)(=O)NCc2cccnc2)c1	-82	23µM	7.3µM	n	12µM	5.8µM
COc1ccc(/C=C/c2nccc3c2[nH]c2ccccc23)cc1	x	x	x	x	11.2µM	u
N#Cc1cccnc1N1CCN(C(=O)c2cccc3c2C(=O)c2ccc(Cl)cc2S3(=O)=O)CC1	-99	n	u	n	16µM	u
COc1ccc(S(=O)(=O)N2CCC(C(=O)Nc3cccc(C(C)=O)c3)CC2)cc1C	n	u	n	x	u	11µM
N[C@H](C(=O)O)C1C(C(=O)O)C1C(=O)O (some centres not stated)	x	x	x	x	n	n
CCCCNC(=NCc1cccc(C(F)(F)F)c1)Nc1ccccc1	-83.0	23.1µM	u	n	10.3µM	13µM
Cc1ccc(S(=O)(=O)CCC(=O)Nc2ccccc2C)cc1	n	n	n	n	23.1µM	u
COCOCCn1cc(CN2CCS(=O)(=O)N(Cc3ccc(-c4ccncc4)cc3)C(C)C2=O)nn1 (configuration not stated)	n	n	n	x	n	n
COc1ccc2c(C=Nc3c(C)n(C)n(-c4ccccc4)c3=O)c(O)n(Cc3ccco3)c(=O)c2c1	n	n	n	n	u	18.4µM
CC(C)c1ccc(C2c3c(oc4ccc(Cl)cc4c3=O)C(=O)N2CCCN2CCOCC2)cc1 (configuration not stated)	x	x	x	x	u	18.4µM
Cc1ccn2cc(-c3cccc(S(=O)(=O)N4CCCC4)c3)nc2c1	-61	n	n	n	23µM	18µM
Cc1c(Cl)cccc1NC(=O)CCn1nc(C)c2c(C)n(-c3ccccc3)nc2c1=O	x	x	x	x	n	n
O=C(CC1(O)C(=O)N(Cc2ccccc2)c2ccccc21)c1ccc2c(c1)OCO2 (configuration not stated)	n	n	n	n	u	u
COc1ccc(-n2nnnc2C2CCN(S(=O)(=O)c3ccc(C)cc3)CC2)cc1	x	x	x	x	n	13µM
CCN(CC)C(=O)Cc1cn(C)c2ccccc12	n	n	n	n	n	n
Cc1cccn2c(CNCC3(c4ccccc4)CCCC3)c(C(=O)N3CCOCC3)nc12	n	n	n	n	10.3µM	13µM
CCS(=O)(=O)N1CCCC(C(=O)NCCc2ccccc2)C1 (configuration not stated)	n	n	n	n	n	n
C=CCc1ccc(OCCOc2cccc3cccnc23)c(OC)c1	n	n	n	n	u	u
SMILES	IL1B secr inh	HT1080 IDH1KD tx	HT1080NT lethal	uPA surface inh	TDP1 cell noCPT	TDP1 cell CPT
Cc1ccc2nc(Cl)c3nnnn3c2c1	-94.3	13µM	n	n	2.59µM	1.84µM
Cn1cnc([N+](=O)[O-])c1SCCO	n	n	n	n	n	u
O=C(OCc1ccccc1)N(CCCCN(CCCNCc1ccccc1)C(=O)OCc1ccccc1)CCCNCc1ccccc1	n	u	u	n	5.2µM	5.2µM
O=C(CCCN1C(=O)C2CCCCN2C1=O)N1CCN(c2ccc([N+](=O)[O-])cc2)CC1 (configuration not stated)	n	n	n	n	23.1µM	u
O=c1oc(Nc2ccc(F)cc2)nc2ccccc12	n	n	n	n	u	n
CN1/C(=C/C(=S)NC(=O)C2CCC2)C(C)(C)c2ccccc21	n	n	n	n	18.4µM	16.4µM
CC(C)C[C@H]1CNC(=O)C(=O)N1CC1CCN(CC2CCC(C)CC2)CC1 (some centres not stated)	n	n	n	x	n	n
O=C(Nc1cc(S(=O)(=O)N2CCOCC2)ccc1N1CCCCC1)c1ccc(Cl)cc1	n	n	n	n	13µM	18µM
O=S(=O)(Nc1ccc2c(c1)nc1n2CCOC1)c1ccccc1	n	n	n	n	n	u
Cc1cccc(NC(=S)N(CCCN2CCOCC2)Cc2cn(C)c3ccccc23)c1	n	n	n	n	u	18.4µM
CCOC(=O)c1ccc(-c2ccc(/C=N/NC(=O)Cc3nnc(N)s3)o2)cc1	n	n	n	n	u	n
CCCCn1c(SCC(=O)NCc2ccccc2)nc2ccc(N3CCOCC3)cc2c1=O	n	n	n	x	1.5µM	n
Cc1ccc(C)c(CN2CCC(CNC(=O)Nc3ccc(C)c(C)c3)CC2)c1	-64	n	n	n	15µM	u
COc1ccc(/C=C2/SC(=S)N(CCCC(=O)N3CCN(C)CC3)C2=O)cc1	n	n	n	n	21µM	u
CN(C(=O)c1cnn(-c2nccc(-c3ccccc3C(F)(F)F)n2)c1C1CC1)C1CCOC1 (configuration not stated)	x	x	x	x	n	u
O=C(NCc1ccccc1)c1cccc2c(-c3cccnc3)coc12	n	n	n	x	u	u
Cc1ccc(OCC(=O)N2CC3(C)CC2CC(C)(C)C3)cc1 (configuration not stated)	n	n	n	n	u	u
O=C(NCC(c1ccc2c(c1)OCO2)N1CCN(c2ccccc2)CC1)c1ccc(F)c(F)c1 (configuration not stated)	x	x	x	x	2.3µM	5.2µM
O=C(c1ccccc1)N1CCN(Cc2cccc(Oc3ccccc3)c2)CC1	n	n	n	n	u	u
c1ccc(Nc2nc(-c3ccccc3)nc3ccccc23)cc1	n	n	n	n	n	n
Cc1cccc(NC2=CC(c3cccc(Br)c3)N(c3cccc(C)c3)C2=O)c1 (configuration not stated)	x	x	x	x	8.2µM	u
Cc1ccc(C2CCN(C(=O)Nc3ccc(F)cc3)C2)cc1 (configuration not stated)	-68	n	n	n	u	n
CCc1cc(=O)oc2cc3occ(-c4ccc(OC)c(F)c4)c3cc12	n	5.2µM	5.2µM	n	2.1µM	4.6µM
O=[N+]([O-])c1ccc(Cl)cc1P(=O)(O)c1cc(Cl)ccc1[N+](=O)[O-]	n	n	n	n	n	n
Cc1ccc2nc3sc(C(=O)NCc4ccco4)c(N)c3cc2c1	n	n	n	n	n	n
